Only some compounds are listed: those with a hit (about 4.3% of all), similar ones and a draw of the others.
SMARCA2 act: SMARCA2 function activation, primary screen. MG213 cells, MMTV-luciferase reporter, dexamethasone, overnight. activation, % at 9.1 µM. 370,000 compounds, 1% hits; in the data active = activation above about 7.8%;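 note: 0% = vehicle wells and 100% = reference activator wells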
HSF1 inh: HSF1 inhibition. NIH3T3-HGL HSE-luciferase, MG132-induced, luminescence 8 h; stronger effect = lower value. activity change, negative = inhibition, % at 7.5 µM (by protocol). 300,000 compounds, 0.77% hits;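 active = more than half of replicate wells show activity change below -50%, luminescence cut by over half; inconclusive = some wells, but at most half, below -50%; inactive = no replicate well below -50%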;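 note: luciferase reports HSF-1 transcriptional activity via heat shock element; 0% = median of DMSO wells and -100% = zero luminescence signal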
HSF-1 act: increases HSF-1 driven luciferase reporter signal; NIH3T3-HGL HSF-1 luciferase reporter, MG132, 8 h; 100% = twice DMSO control signal; activation, % at 9 µM; 300,000 compounds, 1.7% hits; AID 504408;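 active = mean replicate activation of at least 50% with a set share of replicates each reaching 50%; inconclusive = only one of those two conditions met; inactive = mean below 50% and too few replicates reaching it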;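 note: 0% = median of the neutral control wells and 100% = twice that signal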
Wnt bcat act: activates Wnt/beta-catenin signaling in a reporter cell assay | activator, plate reader | activation, % at 9.35 µM | 300,000 compounds, 1.2% hits | AID 743398; in the data active = activation above about 30%, passing the limit was not always enough; inconclusive = no clear call, values can overlap the other calls;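 note: 0% = neutral control wells and 100% = positive control wells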
esBAF inh: inhibitors of esBAF chromatin remodeling in mouse ES cells; 350,000 compounds, 2% hits; reporter increase, % at 12.5 µM; Bmi1-luciferase knock-in reporter, 24 h; 100% = twice the neutral-well signal; in the data active = activation above about 40%; inconclusive = no clear call, values can overlap the other calls;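 note: 0% = median of the plate's neutral control wells and 100% = double that signal; a rise in the Bmi1 reporter signal indicates esBAF inhibition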
MITF act: activators of MITF-driven TRPM1 promoter activity in SK-MEL-5 cells; SK-MEL-5 TRPM1-promoter luciferase, 24 h; % of positive control, neutral wells = 0; activation, % at 12.5 µM; 300,000 compounds, 0.75% hits;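 active = mean activation of at least 80% with every replicate also reaching 80%; inconclusive = mean reaches 80% but some replicate falls short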;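 note: 0% = neutral control wells and 100% = parthenolide positive control wells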
* marks the source's active call; other numbers are inactive results.

For O=C(Nc1ccc2c(c1)[C@H]1C[C@H](CC(=O)N3CCCCC3)O[C@@H](CO)[C@H]1O2)C1CCC1 the results were esBAF inh -7.
For CCC(=O)Nc1ccc2c(c1)OC[C@@H](C)N(C(=O)c1ccc(F)cc1)C[C@@H](C)[C@@H](OC)CN(C)C2=O the results were esBAF inh 4.
COc1ccc(C(=O)OCC(=O)c2ccc[nH]2)cc1 was read as SMARCA2 act -2, Wnt bcat act 26, esBAF inh 51* and MITF act 76.
CC(=O)N1CCc2c(sc(NC(=O)CN3C(=O)c4ccccc4C3=O)c2C(N)=O)C1 was read as SMARCA2 act -3, HSF1 inh 5, HSF-1 act 10, Wnt bcat act -2, esBAF inh -4 and MITF act -17.
Screening CNC[C@H]1Oc2c(NC(=O)Nc3ccc(F)cc3)cccc2C(=O)N([C@H](C)CO)C[C@H]1C returned esBAF inh -5.
`O=C1Nc2ccccc2C1=Nc1ccc(F)cc1` gave HSF1 inh -37, HSF-1 act -51, esBAF inh 5 and MITF act -5.
`C[C@H](CO)N1C[C@H](C)[C@@H](CN(C)Cc2ccccc2)OCCCC[C@H](C)Oc2ccc(NC(=O)CCC(F)(F)F)cc2C1=O` gave esBAF inh -9.
`C[C@@H]1CN([C@@H](C)CO)C(=O)c2cc(-c3ccncc3)cnc2O[C@@H]1CN(C)C(=O)C1CC1` gave esBAF inh -2.
For CN1CCN(c2ccc(NC(=O)N3CCc4ccccc43)cc2)CC1 the results were SMARCA2 act -5, HSF1 inh -85*, HSF-1 act -86, Wnt bcat act -5, esBAF inh -72 and MITF act -60.
`C[C@H]1CN([C@@H](C)CO)C(=O)c2ccccc2-c2ccccc2CO[C@H]1CN(C)C(=O)CCC(F)(F)F` gave esBAF inh -2.
For C[C@H]1CCCCO[C@@H](CN(C)Cc2ccc3c(c2)OCO3)[C@@H](C)CN([C@@H](C)CO)C(=O)c2cc(NC(=O)C3CCCCC3)ccc2O1 the results were esBAF inh 2.
Screening c1csc(C2Nc3ccccc3-c3nc4ccccc4n32)c1 (stereo not given) returned SMARCA2 act 1, HSF1 inh 8, HSF-1 act 15, Wnt bcat act 80* and MITF act 36.
Screening Cc1noc(C)c1NC(=O)Nc1ccc2c(c1)CC(=O)N([C@@H](C)CO)C[C@@H](C)[C@@H](CN(C)C(=O)Nc1c(C)noc1C)O2 returned esBAF inh 0.
Fc1cccc(Cn2ccc(-c3ccc4c(c3)OCO4)n2)c1 was read as SMARCA2 act 4, HSF1 inh 25, HSF-1 act inconclusive and esBAF inh 64*.
For COc1ccc(S(=O)(=O)Nc2ccc3c(c2)CC(=O)N([C@@H](C)CO)C[C@H](C)[C@H](CN(C)Cc2ccc4c(c2)OCO4)O3)cc1 the results were esBAF inh -3.
Screening COc1cccc(C#Cc2cnc3c(c2)C(=O)N([C@@H](C)CO)C[C@H](C)[C@H](CN(C)C(=O)C2CC2)O3)c1 returned esBAF inh -6.
For COc1ccc(OCC(=O)Nc2ccccc2Cl)cc1 the results were SMARCA2 act -2, HSF1 inh 27, HSF-1 act 16, Wnt bcat act -1 and MITF act 0.
Screening O=c1oc(CCCO)cc2ccc(Br)cc12 returned SMARCA2 act -6, Wnt bcat act -1, esBAF inh 3 and MITF act 8.
For Cc1ccc(OCc2nc(-c3cccnc3)no2)cc1C the results were SMARCA2 act 1, Wnt bcat act 0, esBAF inh 37* and MITF act 61.
For Nc1cc(C(=O)c2ccccc2)ccc1N1CCOCC1 the results were SMARCA2 act -2, HSF1 inh 10, HSF-1 act 8, Wnt bcat act inconclusive and esBAF inh 52*.
Screening Cc1nc2ccc(S(=O)(=O)NC(C(=O)Nc3nccs3)C(C)C)cc2s1 (stereo not given) returned SMARCA2 act -2, HSF1 inh 2, HSF-1 act -1, Wnt bcat act -4, esBAF inh -2 and MITF act -4.
For O=C(CCCN1C(=O)/C(=C\c2ccccc2)SC1=S)Nc1ccc(C(=O)O)cc1 the results were SMARCA2 act 0, HSF1 inh -6, HSF-1 act -2, Wnt bcat act -1, esBAF inh -6 and MITF act -2.
CCOC(=O)c1c(C)[nH]c(C)c1C(=O)COc1ncnc2cc([N+](=O)[O-])ccc12 was read as SMARCA2 act -1, HSF1 inh 17, HSF-1 act 66*, Wnt bcat act -4 and MITF act -7.
O=S(=O)(c1cccc(F)c1)N1CC[C@@H]2[C@H]1c1cc(-c3cccc(F)c3)ccc1N[C@@H]2CO was read as esBAF inh 0.
`Cc1nc2cc3c(cc2c(C)c1C(=O)OC(C)C)OCO3` gave SMARCA2 act 3, HSF1 inh 11, HSF-1 act 28, Wnt bcat act 16, esBAF inh 46* and MITF act 47.
Cc1cccn2c1nc(=S)n2C(=O)c1ccco1 was read as SMARCA2 act 3, HSF1 inh 3, HSF-1 act 22, Wnt bcat act 72* and MITF act 61.
CCCn1c(=O)[nH]c(=O)c2c1nc(-c1ccccc1OC(F)F)n2CCOC was read as SMARCA2 act 0, HSF1 inh 23, HSF-1 act 53*, esBAF inh 3 and MITF act -9.
`COC(=O)c1ccccc1NC(=O)CSc1nc(Nc2ccccc2)nc(N2CCOCC2)n1` gave SMARCA2 act -1, HSF1 inh 41, HSF-1 act 77*, Wnt bcat act -2, esBAF inh -5 and MITF act 45.
O=C(NC(=S)N1CCc2ccccc21)c1ccccc1Br was read as SMARCA2 act 0, HSF1 inh 44, HSF-1 act 57*, Wnt bcat act 6, esBAF inh 15 and MITF act 2.
COc1ccc(NC(=O)Nc2ccccc2F)cc1 was read as SMARCA2 act 5, HSF1 inh 29, HSF-1 act 40, Wnt bcat act 25, esBAF inh 32 and MITF act 72.
For CN(C)CC(=O)N[C@H]1CC[C@H](CCn2cc(C3CCCC3)nn2)O[C@H]1CO the results were esBAF inh 1.
For CC(C)(C)c1cnnn1-c1ccc(C(=O)CCl)cc1 the results were SMARCA2 act -3, HSF1 inh -57*, HSF-1 act -67, Wnt bcat act -1 and MITF act -23.
For Nc1ccc2ccccc2c1N=Nc1ccccc1 the results were SMARCA2 act 7, Wnt bcat act 15, esBAF inh 43* and MITF act -11.

Compound activity: PubChem, several laboratories
